In PubChem BioAssay:
“And” between values parts separate entries of the source, which are not always exact repeats. Identical values can stand only once. For some assays here: Potency and affinity values are given separately. The source made the active and inactive calls. Rule as the data show it, unless noted: active = parasite load remaining mostly below about 12% (no sharp cut-off); inactive = mostly above about 10%.

What was measured:
[1] = liver-stage malaria parasite growth inhibition, primary screen, cell-based, HepG2, luciferase luminescence, HepG2 viability (AID 624349);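 also: 100% = mean of DMSO negative control wells on the same plate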; details: P. berghei liver stage in HepG2, luciferase luminescence, concentration not given here; parasite load remaining: stronger effect = lower value; viability: measured here: HepG2 viability without parasites
[2] = molecular target: 6-phosphogluconate dehydrogenase, decarboxylating (Homo sapiens) (UniProt P52209); test: 6PGD enzyme inhibitors, primary screen, biochemical, human, recombinant enzyme, NADPH absorbance (AID 1159550;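 active = at least 20% inhibition of 6-phosphogluconate dehydrogenase activity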); details: recombinant 6PGD, NADPH absorbance 341 nm; at 10 µM; stronger effect = higher value
[3] = differential killing of epithelial or mesenchymal cells, primary screen, imaging, PC-3E GFP, TEM4-18 mCherry, co-culture (AID 1345086;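 active = compounds killing one labelled cell type while sparing the other, by normalised counts and ratio limits, not self-fluorescent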;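 as to all read-outs here: cells exposed to compound for 72 h before imaging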;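 as to red/green cell ratio (normalised): normalised mesenchymal count divided by normalised epithelial count so high means epithelial killing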); details: imaging cell counts, at 1 µM; for red/green cell ratio (normalised): actives lie on both sides, counts scaled to control wells, 1 = unselective
[4] = sensitizers of A549 cells to miR-34 induction, primary screen, imaging, A549 dox-inducible miR-34, nuclei and caspase counts (AID 1347080;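 active = compounds whose cell count with miR-34 switched on is under 0.7 times the count with it off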); details: A549 miR-34 inducible, Hoechst nuclei count, 48 h
[5] = molecular target: Mitogen-activated protein kinase 7 (Homo sapiens) (UniProt Q13164); test: ERK5 transactivation activators in reporter cells, primary screen, cell-based, HTS (AID 1508626;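 active = luciferase signal above three times the same-plate solvent-only control wells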;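 also: luciferase driven by Gal4-ERK5 fusion binding five Gal4 sites before minimal TATA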); details: HeLa Gal4-ERK5 transactivation, 18 h, at 5 µM, stronger effect = higher value
[6] = polyglutamine-triggered caspase-3 activation inhibitors, cell-based (AID 1583); details: polyglutamine-induced caspase-3 activation, cell assay; stronger effect = higher value;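 tested at 10 µM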
[7] = suppressors of polyQ aggregation in yeast, 75Q-TubU reporter (AID 1593); details: Yeast 75Q polyglutamine aggregation reporter
[8] = rescue of polyQ-huntingtin neuronal dysfunction in worms, whole organism, C. elegans mechanosensory neurons, N-terminal huntingtin (AID 1599); details: touch response, stronger effect = higher value
[9] = inhibitors of mitochondrial cytochrome c release, biochemical, purified mitochondria (AID 1603); details: stronger effect = lower value;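 also: mouse liver mitochondria challenged with calcium chloride; signal normalized to the plate average as 100%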
[10] = inhibitors of polyQ protein aggregation (AID 1604); details: polyglutamine-induced protein aggregation inhibition assay; stronger effect = higher value; tested at 2.5 µM
[11] = enhancers of glutamate uptake in motor neurons, MN-1 cell line (AID 1612); details: MN-1 motor neuron cells, stronger effect = higher value;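 also: tested at 1 µM final; 0% = mean of DMSO vehicle wells on each plate; positive means more glutamate uptake than control and negative means less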
[12] = reducers of polyQ inclusions in PC12 cells, cell-based, NGF-treated PC12, GFPQ80 (AID 1614); details: PC12 NGF-treated GFP-polyQ80 inclusion reduction;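 also: lower means fewer inclusions and 0 means no inclusions at all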
[13] = suppressors of polyglutamine aggregation in yeast, 75Q-TubH (AID 1616); details: S. cerevisiae 75Q-TubH polyglutamine aggregation suppression; stronger effect = higher value
[14] = molecular target: NAD(+) hydrolase SARM1 (Homo sapiens) (UniProt Q6SZW1); test: SARM1 TIR NADase inhibitors, cell lysate, NAD-Glo luminescence (AID 1508614;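 active = compound whose remaining NAD level is above about 45 nM, limit read from the data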;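 also: higher remaining NAD means stronger inhibition of SARM1 NADase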); details: SAM-TIR HEK293T lysate NADase, at 1 µM, stronger effect = higher value
[15] = survival rescue of mitochondrial mutant cells in low glucose, primary screen, MELAS cybrids, Rieske KO mouse fibroblasts, CellTiter-Glo (AID 1508586;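 active = mean z-score across replicates of 1.96 or higher in either the MELAS or the Rieske mutant cell line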;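 also: z relative to plate mean and SD of compound and empty wells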)
[16] = viability rescue of complex I mutant cybrids, primary screen, cell-based, galactose medium, ATP luminescence (AID 1645843;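 active = z-score of at least 1.8 in each of two replicates, scored against plate mean and spread of sample wells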;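 also: positive z means more ATP and so rescue of galactose-driven cybrid death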); details: complex I mutant cybrid cells, 72 h, stronger effect = higher value
[17] = measured here: epithelial PC-3E GFP cell survival
[18] = measured here: mesenchymal TEM4-18 mCherry cell survival
[19] = stronger effect = lower value, cell number ratio, induced over uninduced
[20] = measured here: relative caspase fold change +Dox/-Dox
[21] = measured here: total cells with miR-34 induction, stronger effect = lower value
[22] = measured here: total cells without miR-34 induction

Sequence of 6-phosphogluconate dehydrogenase, decarboxylating (Homo sapiens) (P52209 whole entry, looked up): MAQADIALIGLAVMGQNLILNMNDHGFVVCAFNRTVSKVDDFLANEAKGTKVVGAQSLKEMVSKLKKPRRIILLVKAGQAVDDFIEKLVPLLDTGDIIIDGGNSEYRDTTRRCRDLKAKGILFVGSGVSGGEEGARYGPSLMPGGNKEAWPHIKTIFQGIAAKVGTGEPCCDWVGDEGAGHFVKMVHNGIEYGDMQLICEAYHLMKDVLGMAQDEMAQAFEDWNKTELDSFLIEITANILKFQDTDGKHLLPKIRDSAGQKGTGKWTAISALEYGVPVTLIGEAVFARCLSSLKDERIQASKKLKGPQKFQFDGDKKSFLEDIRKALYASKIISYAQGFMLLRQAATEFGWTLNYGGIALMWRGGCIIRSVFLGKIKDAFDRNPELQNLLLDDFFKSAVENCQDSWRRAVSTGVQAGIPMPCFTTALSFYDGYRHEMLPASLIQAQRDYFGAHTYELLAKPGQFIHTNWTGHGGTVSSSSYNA
Sequence of NAD(+) hydrolase SARM1 (Homo sapiens) (Q6SZW1 whole entry, looked up): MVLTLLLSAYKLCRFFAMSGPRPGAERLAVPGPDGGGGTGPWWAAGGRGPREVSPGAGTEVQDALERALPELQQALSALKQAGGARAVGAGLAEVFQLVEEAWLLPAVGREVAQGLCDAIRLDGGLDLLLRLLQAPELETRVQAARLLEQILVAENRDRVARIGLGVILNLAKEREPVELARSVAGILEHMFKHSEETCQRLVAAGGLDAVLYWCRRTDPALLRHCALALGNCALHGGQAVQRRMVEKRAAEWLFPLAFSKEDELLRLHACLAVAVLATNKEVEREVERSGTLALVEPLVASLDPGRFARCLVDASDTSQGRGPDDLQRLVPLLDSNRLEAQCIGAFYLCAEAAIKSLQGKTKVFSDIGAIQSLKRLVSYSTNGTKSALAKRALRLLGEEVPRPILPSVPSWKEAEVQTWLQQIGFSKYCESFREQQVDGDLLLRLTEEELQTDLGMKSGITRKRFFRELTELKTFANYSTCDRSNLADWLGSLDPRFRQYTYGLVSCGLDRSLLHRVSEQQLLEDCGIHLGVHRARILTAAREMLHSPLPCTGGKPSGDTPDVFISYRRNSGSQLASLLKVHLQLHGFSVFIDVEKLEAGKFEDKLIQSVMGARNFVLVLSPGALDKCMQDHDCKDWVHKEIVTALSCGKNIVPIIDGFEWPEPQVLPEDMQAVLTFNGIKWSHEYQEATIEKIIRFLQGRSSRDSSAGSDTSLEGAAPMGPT
Sequence of Mitogen-activated protein kinase 7 (Homo sapiens) (Q13164 whole entry, looked up, the tested form may be a part): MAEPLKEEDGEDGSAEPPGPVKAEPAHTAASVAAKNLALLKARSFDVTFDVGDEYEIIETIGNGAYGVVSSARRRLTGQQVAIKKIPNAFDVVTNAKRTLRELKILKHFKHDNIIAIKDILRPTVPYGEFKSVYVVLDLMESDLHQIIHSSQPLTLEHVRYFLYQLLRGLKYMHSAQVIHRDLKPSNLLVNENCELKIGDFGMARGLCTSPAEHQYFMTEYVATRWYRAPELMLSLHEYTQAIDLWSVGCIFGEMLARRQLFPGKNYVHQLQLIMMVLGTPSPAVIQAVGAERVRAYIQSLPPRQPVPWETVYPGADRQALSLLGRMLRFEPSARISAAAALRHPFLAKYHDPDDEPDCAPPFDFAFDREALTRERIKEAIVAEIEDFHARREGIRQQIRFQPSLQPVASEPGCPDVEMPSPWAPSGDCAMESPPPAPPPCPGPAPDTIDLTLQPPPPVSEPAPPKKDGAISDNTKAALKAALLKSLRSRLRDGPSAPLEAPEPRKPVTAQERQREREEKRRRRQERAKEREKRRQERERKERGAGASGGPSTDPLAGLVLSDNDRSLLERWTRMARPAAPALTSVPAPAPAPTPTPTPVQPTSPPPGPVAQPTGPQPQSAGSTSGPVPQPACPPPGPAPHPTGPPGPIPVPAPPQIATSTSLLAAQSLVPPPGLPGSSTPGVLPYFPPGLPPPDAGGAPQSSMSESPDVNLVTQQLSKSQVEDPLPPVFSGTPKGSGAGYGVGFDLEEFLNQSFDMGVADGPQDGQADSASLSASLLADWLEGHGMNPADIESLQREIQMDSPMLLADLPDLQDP

In the case of Cc1[nH]ccc2c1[nH]c1cc(=O)ccc12, the parasite load remaining [1] is reported as 74.5% (inactive) and 99.2% (inactive) and 81.5% (inactive), the viability [1] is reported as 88.4% and 65.9% and 69.9% and the inhibition [2] is reported as 8.86% (inactive). For the same compound, the red/green cell ratio (normalised) [3] was 0.84 (inactive), the normalised cell number [3, 17] was 1 and the normalised cell number [3, 18] was 0.83. The fold change [4, 19] was 0.837 (inactive), the fold change [4, 20] was 1.33 and the cell count [4, 21] was 6490. For the same compound, the cell count [4, 22] was 7750 and the luciferase signal [5] was 76 AU (inactive).

Compound COc1ccc([C@@H]2CC(=O)c3c(O)cc(O)cc3O2)cc1O has an inhibition [6] of 11%, a score [7] of 0.56 and a rescue above control [8] of 6.5. It also gave a cytochrome c release ratio [9] of 0.93, an inhibition of aggregation [10] of 17% and a glutamate uptake change [11] of 0%. For the same compound, the inclusion score [12] was 2, the aggregation suppression score [13] was 0.264 and the parasite load remaining [1] was 25.2% (inactive) and 110% (inactive). The viability [1] was 46.9% and 88%, the inhibition [2] was 4.68% (inactive) and the red/green cell ratio (normalised) [3] was 0.91 (inactive). For the same compound, the normalised cell number [3, 17] was 1.28, the normalised cell number [3, 18] was 1.16 and the fold change [4, 19] was 0.922 (inactive) and 1.13 (inactive). For the same compound, the fold change [4, 20] was 1.33 and 0.691, the cell count [4, 21] was 8710 and 6120 and the cell count [4, 22] was 9450 and 5440. The luciferase signal [5] was 48 AU (inactive).

In the case of CC[C@H]1OC(=O)C[C@@H](O)[C@H](C)[C@@H](O[C@@H]2O[C@H](C)[C@@H](O[C@H]3C[C@@](C)(O)[C@@H](O)[C@H](C)O3)[C@H](N(C)C)[C@H]2O)[C@@H](CC=O)C[C@@H](C)C(=O)/C=C/C(C)=C/[C@@H]1CO[C@@H]1O[C@H](C)[C@@H](O)[C@@H](OC)[C@H]1OC, the parasite load remaining [1] is reported as 131% (inactive) and 58.3% (inactive), the viability [1] is reported as 85.6% and 145% and the inhibition [2] is reported as 1.55% (inactive). The red/green cell ratio (normalised) [3] was 1.03 (inactive), the normalised cell number [3, 17] was 1.05 and the normalised cell number [3, 18] was 1.08. The fold change [4, 19] was 0.905 (inactive), the fold change [4, 20] was 5.16 and the cell count [4, 21] was 12000. For the same compound, the cell count [4, 22] was 13200, the remaining NAD [14] was 10 nM (inactive) and the luciferase signal [5] was 16 AU (inactive).

CC(C(=O)O)c1cccc(Oc2ccccc2)c1 (stereo unspecified) gave an inhibition [6] of -4.11%, a score [7] of 0.02 and a rescue above control [8] of 4.41. It also gave a cytochrome c release ratio [9] of 0.68, an inhibition of aggregation [10] of 72.7% and a glutamate uptake change [11] of 5.16%. For the same compound, the inclusion score [12] was 2, the aggregation suppression score [13] was 0.0306 and the inhibition [2] was 15.8% (inactive). For the same compound, the red/green cell ratio (normalised) [3] was 0.89 (inactive), the normalised cell number [3, 17] was 1.13 and the normalised cell number [3, 18] was 1. The z-score ([15]; MELAS cybrid survival, CellTiter-Glo 48 h, stronger effect = higher value) was -0.0579 (inactive) and -0.205 (inactive) and 0.473 (inactive), the z-score ([15]; Rieske KO mouse fibroblast survival, CellTiter-Glo 72 h) was -0.141 and -0.109 and 0.281 and the remaining NAD [14] was 10 nM (inactive). For the same compound, the luciferase signal [5] was 72 AU (inactive) and the z-score [16] was 0.865 (inactive).

With CO[C@H]1/C=C/O[C@@]2(C)Oc3c(C)c(O)c4c(O)c(c5c(nc6cc(C)ccn65)c4c3C2=O)NC(=O)/C(C)=C\C=C\[C@H](C)[C@H](O)[C@@H](C)C(O)[C@@H](C)[C@H](OC(C)=O)[C@@H]1C (stereo partly specified) the parasite load remaining [1] was 51.2% (inactive), the viability [1] was 113% and the inhibition [2] was -0.37% (inactive). For the same compound, the red/green cell ratio (normalised) [3] was 1.15 (inactive), the normalised cell number [3, 17] was 1.21 and the normalised cell number [3, 18] was 1.39. The fold change [4, 19] was 0.902 (inactive), the fold change [4, 20] was 2.53 and the cell count [4, 21] was 11500. The cell count [4, 22] was 12700.

With COc1cc2cc3c4cc(OC)c(OC)cc4cc[n+]3c(C)c2cc1OC the parasite load remaining [1] was 91.2% (inactive) and 45.3% (inactive) and 68.5% (inactive), the viability [1] was 98.6% and 66.5% and 73.3% and the inhibition [2] was 13.7% (inactive). For the same compound, the red/green cell ratio (normalised) [3] was 0.8 (inactive), the normalised cell number [3, 17] was 1 and the normalised cell number [3, 18] was 0.8. The fold change [4, 19] was 0.879 (inactive), the fold change [4, 20] was 1.23 and the cell count [4, 21] was 8980. For the same compound, the cell count [4, 22] was 10200 and the luciferase signal [5] was 72 AU (inactive).

For CCCCC(=O)Oc1ccccc1C(=O)O, the inhibition [2] was 18.3% (inactive), the red/green cell ratio (normalised) [3] was 0.89 (inactive) and the normalised cell number [3, 17] was 1.25. The normalised cell number [3, 18] was 1.11, the fold change [4, 19] was 0.935 (inactive) and the fold change [4, 20] was 0.938. For the same compound, the cell count [4, 21] was 5290, the cell count [4, 22] was 5650 and the luciferase signal [5] was 56 AU (inactive).

In the case of Nc1c2ccccc2nc2ccccc12 (tested in a mixture with another compound), the parasite load remaining [1] is reported as 2.09% (inactive) and 61.1% (inactive), the viability [1] is reported as 97.8% and 80.2% and the inhibition [2] is reported as 3.89% (inactive). For the same compound, the red/green cell ratio (normalised) [3] was 0.94 (inactive), the normalised cell number [3, 17] was 1.25 and the normalised cell number [3, 18] was 1.17. The fold change [4, 19] was 1.59 (inactive), the fold change [4, 20] was 1.23 and the cell count [4, 21] was 1530. For the same compound, the cell count [4, 22] was 960, the remaining NAD [14] was 10 nM (inactive) and the luciferase signal [5] was 80 AU (inactive).
